This note sets out measurements from PubChem BioAssay AID2563 (Broad Institute, 2010).

Among all 290,000 compounds or so, about 800 (0.28%) were called active.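 The calls were made as follows: active = fall in fluorescence gain of 50% or more versus controls, with final raw signal at or below 3038400; inconclusive = same 50% fall but final raw signal above 3038400; inactive = fall in fluorescence gain under 50%.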 The list comes from a sample in which actives are over-represented; it also holds similar structures and randomly drawn compounds.

CAAX prenyl protease 2 (Saccharomyces cerevisiae (strain ATCC 204508 / S288c)), sequence (Q03530 whole entry, looked up): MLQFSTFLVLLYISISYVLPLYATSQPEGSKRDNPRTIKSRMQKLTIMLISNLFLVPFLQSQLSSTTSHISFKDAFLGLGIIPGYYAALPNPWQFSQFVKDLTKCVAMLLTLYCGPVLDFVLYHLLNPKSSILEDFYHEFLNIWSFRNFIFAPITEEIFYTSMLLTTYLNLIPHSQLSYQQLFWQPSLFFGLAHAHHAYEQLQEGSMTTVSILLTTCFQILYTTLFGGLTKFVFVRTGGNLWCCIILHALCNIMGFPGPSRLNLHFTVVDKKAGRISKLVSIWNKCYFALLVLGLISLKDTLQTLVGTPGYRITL

The assay addresses CAAX prenyl protease 2 (Saccharomyces cerevisiae (strain ATCC 204508 / S288c)) (UniProt Q03530). Briefly: blockers of Rce1 CaaX peptide cleavage – biochemical, fluorescence, cell-free homogeneous, primary screen (AID 2563). As to conditions: yeast membranes, quenched prenylated peptide cleavage fluorescence.
For `COc1cc(Cn2c(N)c(C(=O)NCc3ccco3)c3nc4ccccc4nc32)cc(OC)c1OC`, the compound was classed as active.

As for `CCOC(=O)c1c(N)n(CCN2CCOCC2)c2nc3ccccc3nc12`, the result was inactive.

Take `CCOC(=O)c1c(N)n(Cc2ccccc2)c2nc3ccccc3nc12`: the call was inactive.

As for `COC(=O)C1=C(c2cc3ccccc3s2)C[C@@H]2CC[C@H]1N2C(=O)NCCO`, the call was inactive.

`Cc1cc(N2C(=O)C3CCCN3C2c2ccc(Cl)c(Cl)c2)no1` (stereo not given): the compound was called inactive.
